# Screens: PubChem, National Center for Advancing Translational Sciences (NCATS)
# PLK1 PBD block – qHTS for Inhibitors of PLK1-PDB (polo-like kinase 1 - polo-box domain): Primary Screen; Plk1 PBD binding of FITC phosphopeptide, fluorescence polarization; Potency, µM, without a hit: max response, negative = inhibition, actives largely listed as inhibitors; 360,000 tested, 2.8% active; AID 720504, 2013; further: series mostly up to about 57 µM; nearly all actives have a fitted effect of over 65% in size
# DT40 TDP1 CPT – qHTS for Inhibitors of human tyrosyl-DNA phosphodiesterase 1 (TDP1): qHTS in cells in presence of CPT | AID 686979, 2013 | chicken DT40 Tdp1-/-;hTDP1 cells + 20 nM CPT, ATP luminescence, 48 h | Potency, µM (top dose mostly 46.2 µM), for the others: at the highest dose activity change, negative = growth inhibition, most hits filed as inhibitors | 420,000 tested, 12% active; further: nearly all actives have a fitted effect of over 55% in size
#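 Chicken DT40 Tdp1-/- cells stably complemented with human TDP1 were seeded at 400 cells/well in medium containing 20 nM camptothecin, exposed to pin-transferred compounds, and grown at 37 °C for at least 48 hr. Viability was read as ATP luminescence.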
# TDP1 block – qHTS Assay for Inhibitors of Tyrosyl-DNA Phosphodiesterase (TDP1); Tyrosyl-DNA phosphodiesterase 1 (Homo sapiens), Q9NUW8; recombinant TDP1, AlphaScreen DNA substrate cleavage; Potency, µM (doses to about 130 µM), for the others: top-dose activity change, negative = inhibition, most hits filed as inhibitors; 350,000 tested, 0.28% active; further: nearly all actives have a fitted effect of over 40% in size
#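 Recombinant human Tdp1 (E. coli-expressed, 1 nM final) preincubated with compounds 15 min at room temperature, then 5'-biotin/3'-phosphotyrosine-FITC DNA substrate (15 nM final) added for 5 min. AlphaScreen beads (10 ug/ml final) added 10 min; cleavage lowers signal.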
# DT40 TDP1 no CPT – qHTS for Inhibitors of human tyrosyl-DNA phosphodiesterase 1 (TDP1): qHTS in cells in absence of CPT | Potency, µM (top dose mostly 46.2 µM), for inactives: at the highest dose activity change, negative = growth inhibition, most hits filed as inhibitors | 420,000 tested, 15% active | AID 686978, 2013 | DT40 Tdp1-/- hTDP1 cells, no CPT, ATP luminescence, 48 h; further: nearly all actives have a fitted effect of over 55% in size
#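 Chicken DT40 Tdp1-/- cells complemented with human TDP1, screened without camptothecin (DMSO vehicle only), 400 cells/well. Compounds pin-transferred, cells incubated at 37 °C for at least 48 hr. Growth read as ATP-dependent luminescence (CellTiter-Glo, 30 min at RT).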
# VDR inh – Inhibitors of the vitamin D receptor (VDR): qHTS; Vitamin D3 receptor (Homo sapiens), P11473; VDR-SRC2-3 peptide fluorescence polarization, 2 h; Potency, µM, inactives show max response, negative = inhibition, usual class: inhibitors; 400,000 tested, 0.93% active; AID 504847, 2011
#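 Inhibition of the VDR/SRC2-3 peptide interaction is quantified by fluorescence polarization. Compounds (23 nl, pintool) incubate with the reagents for 2 hours at ambient room temperature.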
# KAT2A inh – qHTS Assay for Inhibitors of GCN5L2; Potency, µM (top dose mostly 58.9 µM), for the others: top-dose activity change, negative = inhibition, most hits filed as inhibitors; 390,000 tested, 0.21% active; AID 504327, 2011; Histone acetyltransferase KAT2A (Homo sapiens), Q92830; GCN5L2 HAT assay, ThioGlo1 CoA-SH fluorescence
# Target sequence (Q92830 whole entry, looked up): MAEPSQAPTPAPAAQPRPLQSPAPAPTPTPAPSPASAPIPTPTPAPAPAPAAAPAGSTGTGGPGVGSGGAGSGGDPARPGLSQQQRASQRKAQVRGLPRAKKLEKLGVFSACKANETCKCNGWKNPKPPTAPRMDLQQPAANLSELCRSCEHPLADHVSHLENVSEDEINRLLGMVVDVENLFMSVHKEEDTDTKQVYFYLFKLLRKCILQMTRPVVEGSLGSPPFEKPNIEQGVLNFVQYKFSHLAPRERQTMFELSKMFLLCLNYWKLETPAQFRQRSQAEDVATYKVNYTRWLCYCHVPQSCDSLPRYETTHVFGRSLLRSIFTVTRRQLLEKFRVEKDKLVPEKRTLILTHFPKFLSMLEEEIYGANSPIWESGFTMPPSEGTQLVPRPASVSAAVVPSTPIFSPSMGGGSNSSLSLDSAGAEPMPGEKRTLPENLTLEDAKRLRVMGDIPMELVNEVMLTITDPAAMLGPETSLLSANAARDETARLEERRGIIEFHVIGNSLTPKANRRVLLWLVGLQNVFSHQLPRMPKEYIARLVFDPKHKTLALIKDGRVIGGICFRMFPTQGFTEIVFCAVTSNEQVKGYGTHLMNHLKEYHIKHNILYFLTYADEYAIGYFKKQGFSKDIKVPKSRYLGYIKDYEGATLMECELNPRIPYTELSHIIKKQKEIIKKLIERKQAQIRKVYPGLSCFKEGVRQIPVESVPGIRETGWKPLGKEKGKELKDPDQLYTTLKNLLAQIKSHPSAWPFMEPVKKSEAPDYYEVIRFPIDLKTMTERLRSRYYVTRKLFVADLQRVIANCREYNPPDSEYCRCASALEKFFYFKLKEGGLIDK
#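 qHTS, 1536-well. 20nM enzyme, pH 7.5 HEPES/EDTA/Tween-20 buffer; 15 min compound preinc., RT. Start: 75uM H3(1-25), 70uM AcCoA, 50uM ThioGlo1. Read Ex340/Em540 at t=0 (autofluorescence flag) and t=20 min.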
# Numbers without * were called inactive; ? = inconclusive; / = not tested or not shown; [ ] = dose if it differs, or a comment. Compounds with a hit are over-represented: about 18% of the library has one in this group of screens. The call rests on the fitted dose curve; in most records, active means well fitted curve in the direction sought with a large enough effect; inconclusive means small, poorly fitted or top-dose-only effect, or another doubt; inactive means no such curve, though single readings can be large; an effect the other way counts as inactive or inconclusive. On the % scale 0 is the no-effect control and ±100 the full control effect; potency means the concentration at half of the fitted maximal effect.
SMILES,PLK1 PBD block,DT40 TDP1 CPT,TDP1 block,DT40 TDP1 no CPT,VDR inh,KAT2A inh
CC(C)CC(NC(=O)c1ccc(Cl)cc1)C(=O)OCC(=O)c1ccc2c(c1)NC(=O)CO2 (stereo unspecified),1%,12µM*,9%,12µM*,9%,0%
CNC(=O)[C@H]1O[C@@H](n2cnc3c(N)ncnc32)[C@H](O)[C@@H]1O,/,-1%,7%,-11%,3%,-1%
CN(C)S(=O)(=O)c1ccc(N2CCCC2)c(C(=O)N2CCN(S(=O)(=O)c3ccc(F)c(F)c3)CC2)c1,-2%,-29%,/,-19%,-10%,/
CCN(CC)c1ccc(NC(=O)Cn2ncc3c(C)n(Cc4ccccc4F)c(C)c3c2=O)c(C)c1,-7%,?,8%,21µM*,9%,-6%
COCCN(Cc1cc2cc(C)c(C)cc2nc1Cl)C(=O)Nc1ccccc1,-11%,?,6%,?,13%,-2%
CCOC(=O)N1CCN(C(=O)C[C@@H]2C[C@@]3(C(=O)OCC)CCC=C3N(Cc3ccc4c(c3)OCO4)C2=O)CC1,4%,-28%,/,?,/,/
Cc1cc(C)cc(NS(=O)(=O)c2ccc(-c3cc(C)no3)cc2)c1,/,1.3µM*,3%,1.2µM*,13%,-4%
Cc1ccc(S(=O)(=O)N2CCN(C(=O)COC(=O)CCOc3ccccc3)CC2)c(C)c1,-3%,?,-2%,-2%,-8%,0%
O=C(/C=C/N1CCOCC1)c1ccc(-c2ccccc2)cc1,-4%,?,2%,21µM*,-14%,-20%
O=C1[C@H]2[C@H](C=CC[C@H]2C(=O)N2CCN(c3ccccc3)CC2)CCN1Cc1ccccc1,-9%,?,/,14µM*,12%,/
Cc1ccc(CNC(=O)CCCCCNC(=O)N2CCn3c2nc2ccccc23)cc1,1%,18µM*,0%,?,5%,-7%
Cc1ccc(CNC(=O)CN(C(=O)C2(C)CC(=O)N=C3C=CC=CN32)c2cccc(C)c2C)cc1 (stereo unspecified),-1%,10%,6%,-2%,5%,-2%
Cc1ccc(Cc2c(C)c(C#N)c3[nH]c4ccccc4n3c2=O)cc1,-29%,?,-1%,23µM*,6%,-1%
CCCNC(=O)Cn1cnc2sc(C(=O)Nc3cc(OC)c(OC)c(OC)c3)c(C)c2c1=O,-3%,11%,5%,9%,0%,0%
COc1cc(Nc2ncc3c(n2)CCN(C(=O)Nc2ccc(C(C)C)cc2)C3)cc(OC)c1OC,-7%,?,/,12µM*,/,/
Cc1ccc(NC(=O)CSc2nc(C3CCCC3)nc3c2c(=O)n(C)c(=O)n3C)c(C)c1,/,-20%,0%,6%,-10%,-1%
COc1ccc(C(=O)/C=C/c2ccccc2)c(OC)c1,-5%,-104%,4%,12µM*,-22%,-5%
O=C(CCC(=O)N1CCN(c2ccccc2F)CC1)N1CCN(c2ccc(F)cc2)CC1,-19%,?,2%,16µM*,11%,0%
CCNc1ccc(C(=O)OCC(=O)N(Cc2ccccc2)C(C)(C)C)cc1[N+](=O)[O-],-3%,15µM*,3%,?,6%,0%
Cc1nc2ccccc2c(=O)n1NC(=O)c1c(O)c2ccccc2n(C)c1=O,/,/,-2%,/,/,-17%
CC(C)(C)OC(=O)C[C@@H]1C/C=C\C[C@@H](CC(=O)N(CCO)Cc2ccccc2)C(=O)N2CCC[C@@H]2COC1=O,1%,-40%,0%,-26%,3%,-7%
CCCCSC(=S)NC1CCS(=O)(=O)C1 (stereo unspecified),-17%,9.2µM*,6%,12µM*,-9%,-4%
CCn1c(SCC(=O)N/N=C/c2c[nH]c3ccccc23)nnc1-c1ccc(C(C)(C)C)cc1,-6%,?,8%,?,6%,-3%
CCc1ccc(NC(=O)CSc2nc(-c3ccc(C)cc3)nc3c2Cc2c(CO)cnc(C)c2O3)cc1,/,4%,?,-8%,-3%,-17%
CCOc1ccc(-n2c(=O)c3ccccc3c3ccccc3c2=O)cc1,-19%,3%,4%,3%,3%,-4%
SMILES,PLK1 PBD block,DT40 TDP1 CPT,TDP1 block,DT40 TDP1 no CPT,VDR inh,KAT2A inh
CC(C)NC(=S)N=Nc1c(O)[nH]c2ccc(C(C)C)cc12,-4%,5.8µM*,3%,5.2µM*,-7%,6%
COc1ccc(Nc2nc(-c3ccccc3F)nc3ccccc23)cc1OC,-6%,15µM*,10%,15µM*,?,-5%
CCN(CC)c1ccc(/C=N/NC(=O)CCC(=O)NCc2ccccc2)c(O)c1,-9%,5.2µM*,8%,5.2µM*,-4%,-4%
O=C(Nc1ccccc1)Nc1nnc(CSCc2ccccc2Cl)s1,6%,21µM*,3%,?,-17%,-1%
CCc1ccc(NC(=O)c2ccc(CN3C(=O)C(C)=C(c4ccc(C)cc4)S3(=O)=O)cc2)cc1,/,?,6%,10µM*,-3%,-3%
COc1cccc(Nc2nc(C(N)c3ccccc3)cs2)n1 (stereo unspecified),-15%,9.2µM*,/,12µM*,/,/
O=C(COC(=O)c1ccc(S(=O)(=O)NCc2ccco2)cc1)c1ccccc1,-14%,10%,0%,-19%,-6%,-3%
O=C(Cn1c(=O)oc2cc(S(=O)(=O)N3CCCC3)ccc21)N1CCCC1,-6%,6%,0%,-3%,3%,0%
CC(=O)C[C@H](O)CC(=O)[C@H]1OC(=O)CCCCCCCc2ccccc21,-25%,0%,-1%,8%,6%,-1%
COc1ccc(CCNC(=O)c2ccc(Cl)cc2)cc1,-2%,?,2%,-8%,-14%,11%
Cc1c(Br)c([N+](=O)[O-])nn1CCCC(=O)NC(C)c1ccccc1 (stereo unspecified),-6%,3%,7%,-9%,?,-2%
O=C1c2cccc3c2[C@@H](CCC3)CN1[C@@H]1CN2CCC1CC2,/,/,/,/,1%,-1%
COc1ccc2c(c1)CCc1cnc(-n3ncc(C(=O)NCCCN4CCOCC4)c3C)nc1-2,/,-2%[9.04 µM],/,?,/,/
Cc1noc(/C=C/N(C)C)c1S(=O)(=O)N1CCCC(C(=O)Nc2ccc(F)cc2F)C1 (stereo unspecified),-9%,?,8%,?,-3%,-8%
O=C(c1cc([N+](=O)[O-])cc([N+](=O)[O-])c1)N(Cc1nnc(-c2ccccc2Cl)o1)C1CC1,-9%,?,6%,18µM*,7%,10%
